Only some compounds are listed: those with a hit (about 0.92% of all), similar ones and a draw of the others.
PKM2 activator = qHTS Assay for Activators of Human Muscle isoform 2 Pyruvate Kinase | Potency, µM (titrated, usually from 57.5 µM), inactives show at the highest dose activation, usual class: activators | 260,000 tested, 0.34% active | Pyruvate kinase PKM (Homo sapiens), P14618 | purified PKM2, Kinase-Glo ATP luminescence, activation; response scale: 0% is enzyme alone, no compound; note: potency is the fitted concentration of half-maximal effect; % is set by controls: 0 for no effect and ±100 for the full control effect; nearly all actives have a fitted effect of over 55% in size
Target sequence (P14618 whole entry, looked up, canonical isoform): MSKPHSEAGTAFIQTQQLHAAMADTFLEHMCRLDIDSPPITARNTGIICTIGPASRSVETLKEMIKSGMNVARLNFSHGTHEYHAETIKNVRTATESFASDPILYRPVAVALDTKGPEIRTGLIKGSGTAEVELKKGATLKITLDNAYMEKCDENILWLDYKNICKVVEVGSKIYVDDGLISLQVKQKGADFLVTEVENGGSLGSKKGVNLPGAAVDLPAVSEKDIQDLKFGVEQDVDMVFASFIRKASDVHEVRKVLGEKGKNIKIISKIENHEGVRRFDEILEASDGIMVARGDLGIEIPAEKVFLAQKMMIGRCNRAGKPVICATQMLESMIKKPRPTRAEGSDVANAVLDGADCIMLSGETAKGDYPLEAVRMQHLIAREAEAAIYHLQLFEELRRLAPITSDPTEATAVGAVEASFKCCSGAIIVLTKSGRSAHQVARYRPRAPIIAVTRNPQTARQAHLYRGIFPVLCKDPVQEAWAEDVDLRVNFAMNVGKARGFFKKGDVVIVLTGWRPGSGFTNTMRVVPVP
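hPK-M2, >95% pure; 0.1 mM ADP / 0.5 mM PEP final; imidazole pH7.2 buffer w/ 7 mM MgCl2, 50 mM KCl; 1 h RT; Kinase-Glo lum. Intermediate enzyme activity for dual inhibitor/activator qHTS.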
miR-21 act = qHTS Assay for Modulators of miRNAs and/orActivators of miR-21 | Potency, µM (highest dose often 38.3 µM), for the others: at the highest dose activity change, positive = activation, hits mostly activators | HeLa miR-21 FLuc reporter, luciferase, 48 h | AID 2288, 2010 | 340,000 tested, under 10 active;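 note: % of control where 0% means no effect; miR-21 action dims this reporter so a rising signal means less miR-21 action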
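Compounds were titrated across several concentrations (up to approximately 40 uM) and incubated 48 hours with HeLa miR-21-FLuc reporter cells (miR-21 target sequence downstream of FLuc, endogenous miR-21). Readout was firefly luciferase luminescence after lytic detection reagent.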
RXFP1 ag = qHTS Assay for Agonists of the Relaxin Receptor RXFP1; Relaxin receptor 1 (Homo sapiens), Q9HBX9; HEK293T-RXFP1 cAMP TR-FRET, 30 min; response scale: percent of porcine relaxin response, buffer zero; Potency, µM (top dose mostly 57.5 µM), inactives show at the highest dose activation, most hits filed as activators; 370,000 tested, 0.3% active; note: potency is the fitted concentration of half-maximal effect; % is set by controls: 0 for no effect and ±100 for the full control effect; nearly all actives have a fitted effect of over 60% in size
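Agonist response is measured as cAMP accumulation in an RXFP1-transfected HEK293T line under PDE4 inhibition. Values are scaled between buffer-only and 29 nM porcine relaxin, and EC50s come from standard Hill equation fits.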
RXFP1 antagonist = qHTS Assay for Antagonists of the Relaxin Receptor RXFP1; Relaxin receptor 1 (Homo sapiens), Q9HBX9; HEK293-RXFP1, relaxin-stimulated cAMP HTRF, 30 min; active compounds read low; activity change, negative = inhibition, % at 57.5 µM; 350,000 tested, 0.59% active; AID 1259400, 2018;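 active = activity change of -60% or lower, but not beyond a set lower limit; inconclusive = change between -60% and -40%, or beyond the set limit; inactive = change above -40%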; note: % is set by controls: 0 for no effect and ±100 for the full control effect
GALK inh = qHTS Assay for Inhibitors of Human Galactokinase (GALK); AID 1868, 2009; 270,000 tested, 0.007% active; Potency, µM (titrated, usually from 57.5 µM), for the others: top-dose activity change, negative = inhibition, actives largely listed as inhibitors; Purified GALK, Kinase-Glo residual ATP luminescence; P51570; note: potency is the fitted concentration of half-maximal effect; % is set by controls: 0 for no effect and ±100 for the full control effect
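5 nM enzyme, 35 uM ATP, 100 uM galactose, 20 mM HEPES pH8.0, 5 mM MgCl2; 1 h RT; residual ATP by Kinase-Glo Plus luminescence, qHTS format.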
KinaseGlo FLuc = Counterscreen for Luciferase (Kinase-Glo TM) Inhibition; Luciferin 4-monooxygenase (Photuris pensylvanica), Q27757; Kinase-Glo luciferase, ATP luminescence, 8 min; Potency, µM (top dose mostly 38.3 µM), without a hit: at the highest dose activity change, negative = inhibition, actives largely listed as inhibitors; 200,000 tested, 0.28% active; AID 1379, 2008; note: potency is the fitted concentration of half-maximal effect; % is set by controls: 0 for no effect and ±100 for the full control effect; nearly all actives have a fitted effect of over 60% in size
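Luminescence was the read-out, taken after 8-minute incubation at ambient temperature. Luciferase turned over luciferin with 10 uM ATP in imidazole pH 7.2 buffer containing KCl, MgCl2, Tween 20 and BSA.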
Active calls of the source: *; ? = inconclusive; . = no result given; [ ] = another dose, or the depositor's remark. Unless noted, calls come from the whole dose curve; as a rule, active = well fitted curve in the direction sought with a large enough effect; inconclusive = small, poorly fitted or top-dose-only effect, or another doubt; inactive = no such curve, though single readings can be large; an effect the other way counts as inactive or inconclusive.

SMILES	PKM2 activator	miR-21 act	RXFP1 ag	RXFP1 antagonist	GALK inh	KinaseGlo FLuc
Cc1c(NC(=O)C(C)OC(=O)/C=C/c2ccc3c(c2)OCO3)c(=O)n(-c2ccccc2)n1C (stereo not drawn)	-9%	-16%	1%	1	1%	-2%
Cc1c(C)c2c(c(C)c1OC(=O)CCC(=O)OCCO)CC[C@](C)(CCC[C@H](C)CCC[C@H](C)CCCC(C)C)O2	.	.	.	-19	.	.
O=[N+]([O-])c1ccc(OCCN2CCNCC2)cc1	-2%	1%	-1%	-21	5%	-2%
COc1ccc(CC(=O)N2CCN(c3ccccc3OC)CC2)cc1OC	-2%[11.5 µM]	-5%	3%	2	-5%	.
COC(=O)NC(c1ccccc1)c1c[nH]c2ccc(OC)cc12 (stereo not drawn)	.	.	.	.	.	0%
O=C1NC(c2ccccc2)(c2ccccc2)C(=O)N1COP(=O)(O)O	.	.	.	-9	.	.
N/C(=N\OCc1ccc([N+](=O)[O-])cc1)c1ccccn1	-30%	?	0%	3	8%	10µM*
Cc1cccc2sc(N(CCCN(C)C)C(=O)CCc3ccccc3)nc12	0%	?	-1%	-85*	1%	0%
CN(C)S(=O)(=O)c1ccc(N2CCCC2)c(C(=O)N2CCC(C(N)=O)CC2)c1	.	.	0%	3	.	.
Cc1cc(/C=C2\SC(=S)NC2=O)c(C)n1-c1cccc(O)c1	-10%	-37%	1%	-15	-8%	.
CC1CCN(C2CCN(S(=O)(=O)c3ccc(C(F)(F)F)cc3)CC2)CC1	-2%	3%	-4%	11	8%	.
O=C(NCCSc1c[nH]c2ccccc12)c1ccc(Br)o1	2%	-10%	0%	-10	-3%	2%
O=C(NCC(c1ccc(F)cc1)N1CCOCC1)c1ccc([N+](=O)[O-])o1 (stereo not drawn)	.	.	.	2	.	.
Cc1cccc(N=C2NC(=O)/C(=C/c3cccn3C)S2)c1C	24%	11%	0%	-26	-4%	.
CC(=O)N[C@@H](Cc1c[nH]c2ccccc12)C(=O)OCc1cc(C(F)(F)F)cc(C(F)(F)F)c1	.	.	0%	.	.	-2%
O=C(/C=C/c1ccc2c(c1)OCO2)c1ccc[nH]1	-12%	-74%	1%	-4	1%	-18%
Clc1ccccc1Nc1nnc(-c2ccncc2)s1	-71%	-3%	-5%	12	9%	1.3µM*
Fc1ccc(Nc2ncnc3c2nc2n3CCCCC2)c(F)c1	.	-11%	2%	.	.	.
CC(C)(C)C(=O)CSc1ncnc2c1cnn2Cc1ccccc1	.	-1%	1%	-24	3%	.
CC(C(=O)O/N=C(\N)c1ccccn1)c1ccc([N+](=O)[O-])cc1 (stereo not drawn)	4%	-28%	3%	-3	-7%	.
COc1ccc(C(=O)NCc2ccc3c(c2)CCN3C(C)=O)c(OC)c1	.	-8%	-3%	4	.	.
CCOC(=O)c1cc(-c2ccccc2)sc1NC(=O)CN1C(=O)c2ccccc2C1=O	.	.	.	-3	.	.
CC1(C)C(=O)NCCN1C(=O)CCC(=O)O	1%	-4%	1%	-2	0%	3%
C=CCOC(=O)N[C@@H](Cc1ccccc1)/C(C(=O)OC)=C(\C)NCc1ccccc1	.	.	.	.	.	-10%
O=[N+]([O-])c1cc(/C=N/O)ccc1Sc1ccccc1	0%	-35%	1%	-60*	1%	-2%
SMILES	PKM2 activator	miR-21 act	RXFP1 ag	RXFP1 antagonist	GALK inh	KinaseGlo FLuc
Cc1cc(C)nc(SCC(=O)NC2CCCCC2C)n1 (stereo not drawn)	.	.	0%	-61*	.	.
O=C(N/N=C/c1cccc(O)c1)c1cc(-c2ccc3c(c2)OCO3)n[nH]1	-2%	-12%	0%	-69*	-1%	-3%
COc1ccccc1CC(Cc1nc2ccccc2[nH]1)c1nc2ccccc2[nH]1 (stereo not drawn)	-15%	12%	2%	-67*	1%	-3%
COc1cccc(N2CCN(c3ncnc4c3[nH]c3ccc(F)cc34)CC2C)c1 (stereo not drawn)	7%	?	5%	-69*	-5%	-3%
CCc1ccc2nc(N(CCN(C)C)C(=O)c3ccc4ncsc4c3)sc2c1	0%	-55%	1%	-68*	2%	.
Cc1[nH][nH]c(=O)c1C(c1ccc(Cl)cc1)c1c(C)[nH][nH]c1=O	-13%[11.5 µM]	-1%	-2%	-80*	6%	.
CCOc1cc(/C=N/Nc2nn3cnnc3c3ccccc23)ccc1O	-55%	-17%	4%	3	-8%	.
NC(=O)C1CCN(S(=O)(=O)c2ccc3c(c2)OCCO3)CC1	15%	1%	-1%	8	11%	.
C=CCc1ccc(OCC(O)COc2ccc(CC=C)cc2OC)c(OC)c1	-1%	1%	-5%	-69*	-1%	-5%
Cc1sc(-n2c(C)cc(/C=C3\SC(=S)NC3=O)c2C)c(C#N)c1C	-3%	-20%	1%	-105*	1%	-6%
CC(C)[C@@H](CC(=O)N[C@@H]1CCNC[C@H]1C(=O)N[C@H](CC(=O)N[C@@H](CCC(=O)O)CC(=O)O)Cc1ccccc1)NC(=O)C[C@H](Cc1c[nH]c2ccccc12)NC(=O)[C@@H]1CNCC[C@H]1N	.	.	.	.	.	-3%
COc1cccc(NC(=O)CN(c2ccc([N+](=O)[O-])cc2)S(=O)(=O)c2ccccc2)c1	4µM*	9%	6%	0	0%	-4%
CC(=O)/C=C1/C(=O)Nc2ccccc21	28%	28%	-1%	-73*	0%	0%
Cc1cc(NC(=O)CSc2ccc(-c3cccc([N+](=O)[O-])c3)nn2)no1	3%	2%	3%	-15	0%	-2%
O=C(NC[C@H](O)c1ccccc1)c1ccccc1	.	.	.	.	.	-12%
CCn1c(SCC(=O)NC(=O)NCc2ccco2)nc2sc(C)c(C)c2c1=O	2%	2%	-3%	-69*	-4%	-6%
Cc1ccc(-c2csc(/C=C3/SC(C)C(=O)N3CC(=O)Nc3ccccc3F)n2)cc1 (stereo not drawn)	.	.	.	-84*	.	.
N/C(=N\OC(=O)c1ccc(Cl)cc1Cl)c1ccc(Cl)cc1	18%	-39%	5%	3	-1%	-7%
OCCNCc1ccc(-c2ccccc2)cc1	5%	-11%	0%	25	1%	-1%
COc1cc(N2C(=O)C=CC2=O)c(OC)cc1Cl	8.9µM*	?	0%	?	-1%	.

Screening data as filed in PubChem BioAssay.
